In PubChem BioAssay (NCI) one finds growth data, which are given here for 14 molecules.

The panel holds about 83,000 compounds, 20% with a hit somewhere; the sample as a whole holds those more often.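 Assay: single dose, 48 h. Readout: percent growth (0 = no net growth; negative = cell death). Active: <10.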 Unmarked numbers belong to inactive results.

In this test the test system is SN12C renal. Description: NCI-60 one-dose screen, 48 h (100 = growth as untreated, 0 = no growth, -100 = all killed). Particulars: 10 µM unless noted.
Turning to `CN1C(=O)N(C)C2C1NN=c1s/c(=C\c3ccc(Cl)cc3Cl)c(=O)n12` (centres undefined), the growth was 30.9%.
The figure for `COc1ccc2occ(C3=C(c4c[nH]c5ccccc45)C(=O)NC3=O)c2c1` is 38.4%.
The figure for `CCN1CCN(C(=S)SCC(=O)Nc2nc3ccc(C)cc3s2)CC1` is 99.1%; for `Cc1c(-c2csc(-n3nc(C(F)(F)F)cc3C(F)(F)F)n2)no[n+]1[O-]` it is 95.7%; for `N#C/C(=C\c1c(-c2ccccc2)[nH]c2ccccc12)S(=O)(=O)c1ccccc1` it is 54%.
The figure for `CC(=O)O[C@@H]1/C=C/C(=O)N[C@@H](C)CCC/C=C/[C@@H]2CCC[C@H]21` is 102%; for `CN1C(=O)N(C)C2C1NN=c1s/c(=C\c3ccc([N+](=O)[O-])cc3)c(=O)n12` (centres undefined) it is 88.7%.
Consider `O=C(N=Nc1c(O)[nH]c2ccccc12)c1oc2ccccc2c1CN1CCN(c2ccccc2)CC1`, for which the growth is 11.5%.
With `COC(=O)/C(=C\c1c(-c2ccccc2)[nH]c2ccccc12)S(C)(=O)=O`, the growth was 59.4%.
The figure for `COc1ccccc1C1=C(Br)C(=O)c2nc(C)ccc2C1=O` is 92.4%; for `Cc1cccc2c(=O)c3c(sc12)c(N1CCNCC1)nc1ccccc13` it is 69.8%.
The figure for `CCN(CC)CCNC(=O)C(Cl)=C1C(Cl)=C(Cl)C(Cl)=C1Cl` is 47.8%; for `N#CC(C#N)=Cc1c(-c2ccccc2)[nH]c2ccccc12` it is 44.3%; for `C=CCN1C(=O)/C(=c2\sc3n(c2=O)NC2C(N=3)N(CC)C(=O)N2CC)c2ccccc21` (centres undefined) it is 56.7%.
